Only some compounds are listed: those with a hit (about 8.3% of all), similar ones and a draw of the others.
MARV entry inh – qHTS for inhibitors of binding or entry into cells for Marburg Virus. actives 1.8% (n = 300,000). Marburg virus pseudotyped entry inhibition, cell reporter. Potency, µM (titrated, usually from 37.8 µM), for the others: top-dose activity change, negative = inhibition, usual class: inhibitors. AID 540276, 2011; calls by dose curve; tested in HEK293 cells; also: potency is read from the fitted curve at half-maximal effect
LASV entry inh – qHTS for Inhibitors of binding or entry into cells for Lassa Virus | Potency, µM (doses to about 37.9 µM), without a hit: at the highest dose activity change, negative = inhibition, actives largely listed as inhibitors | actives 1.2% (n = 300,000) | Lassa virus pseudotype entry inhibition, cell reporter; calls by dose curve; tested in HEK293 cells; also: potency is read from the fitted curve at half-maximal effect; nearly all actives have a fitted effect of over 50% in size
FMDV antiviral – High Throughput Screening for Foot and Mouth Disease Virus Antivirals. FMDV antiviral cell-based qHTS. Potency, µM (top dose mostly 57.9 µM), for inactives: at the top dose activity change, negative = inhibition, most hits filed as inhibitors. actives 1.2% (n = 410,000). AID 1159524, 2015; calls by dose curve; tested in HEK293T cells; also: read-out not given here; potency is read from the fitted curve at half-maximal effect; nearly all actives have a fitted effect of over 45% in size
HCV inh – qHTS Assay for Inhibitors of Hepatitis C Virus (HCV). Huh7.5.1 HCVcc-Cre infection, luciferase reporter, 44 h. Potency, µM (top dose mostly 41.8 µM), for the others: at the highest dose activity change, negative = inhibition, usual class: inhibitors. actives 3.4% (n = 340,000); also: potency is read from the fitted curve at half-maximal effect
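After 44 h co-culture of compound, cells and HCVcc-Cre (~0.5 moi), substrate is added for 15 min at room temperature and luciferase measured over 15 sec. Cells were seeded at 1,000/well and pre-cultured 4 h.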
HCMV antiviral – qHTS Assay for inhibitors of the human cytomegalovirus (HCMV); HFF cells, HCMV-luciferase reporter, 72 h; active compounds read low; activity change, negative = inhibition, % at 57.5 µM; actives 4.5% (n = 410,000); AID 1259415, 2018; in the data active = activity change below about -60%; inconclusive = no clear call, values can overlap the other calls; inactive = above about -39%
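Steps: HFFs plated, 16 h 37C; compounds added; HCMV-luciferase added to MOI 1 PFU/cell; 72 h 37C; OneGlo reagent, 5 min room temperature; luminescence read, normalized to controls.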
FBPA Giardia inh – qHTS Assay for Inhibitors of Fructose-1,6-bisphosphate Aldolase from Giardia Lamblia | AID 2451, 2010 | purified Giardia FBPA | actives 0.71% (n = 290,000) | A8B2U2 | Potency, µM (series often up to 59.6 µM), inactives show top-dose activity, negative = inhibition, hits mostly inhibitors; also: potency is read from the fitted curve at half-maximal effect; nearly all actives have a fitted effect of over 55% in size
Target sequence (A8B2U2 whole entry, looked up): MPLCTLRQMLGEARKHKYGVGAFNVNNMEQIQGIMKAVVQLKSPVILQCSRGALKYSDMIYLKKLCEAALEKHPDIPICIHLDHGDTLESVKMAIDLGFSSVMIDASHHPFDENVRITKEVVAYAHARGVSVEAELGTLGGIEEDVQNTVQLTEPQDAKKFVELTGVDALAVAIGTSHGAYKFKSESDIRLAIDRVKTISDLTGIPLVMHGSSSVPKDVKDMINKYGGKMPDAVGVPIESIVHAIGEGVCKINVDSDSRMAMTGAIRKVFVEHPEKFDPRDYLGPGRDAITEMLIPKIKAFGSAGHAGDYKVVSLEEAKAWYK
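Giardia FBPA (40 nM reagent) was preincubated 10 min at RT with compound (up to 57.5 uM final), then substrate plus GAPDH/TPI/NAD/arsenate coupling system with diaphorase/resazurin was added; resorufin fluorescence (525/598 nm) was read after 20 min.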
The depositor's hits bear a star; ? = inconclusive; nt = not tested or not shown; [ ] = another dose, or the depositor's remark. Unless noted, calls follow the shape of the dose curve; as a rule, active = well fitted curve in the direction sought with a large enough effect; inconclusive = small, poorly fitted or top-dose-only effect, or another doubt; inactive = no such curve, though single readings can be large; an effect the other way counts as inactive or inconclusive. % is scaled to controls: 0 for no effect and ±100 for the full control effect.

SMILES	MARV entry inh	LASV entry inh	FMDV antiviral	HCV inh	HCMV antiviral	FBPA Giardia inh
COc1ccccc1CN(Cc1cc2cc(C)ccc2[nH]c1=O)Cc1nnnn1Cc1ccco1	13µM*	?	?	13µM*	-4	9%
CCN(CC)c1ccc(/C=N/NC(=O)c2ccc3nc[nH]c3c2)c(O)c1	?	?	2%	5µM*	nt	17%
COc1ccccc1NS(=O)(=O)c1ccc(NN=C2CCCC2)c([N+](=O)[O-])c1	?	-16%	-22%	?	-79*	2%
O=C1NC(=O)C(=Cc2ccc(SC3CCCCC3)o2)C(=O)N1	15%	-28%	18µM*	14%	172	-11%
Cc1ccc(C(=O)NNC(=O)C2CCN(Cc3ccccc3)CC2)cc1	?	7%	-8%	-12%	56	-8%
CCOC(=O)Cn1nnnc1CN(Cc1ccc(OC)cc1)Cc1cc2cc(C)ccc2[nH]c1=O	-10%	?	nt	13%	14	-3%
Cc1ccccc1NC(=O)C1CCN(c2cc(-c3ccccc3)nc3ncnn23)CC1	?	?	35µM*	32%	?	-7%
C[C@H](c1ccccc1)N1C[C@H](COCc2ccccc2)Oc2cc(N3CC[C@H](O)C3)ccc2S1(=O)=O	nt	nt	17%	nt	?	nt
Cc1ccc(-c2nnc(SCC(=O)N/N=C/c3c(C)nn(-c4ccccc4)c3C)n2-c2ccccc2)cc1	?	?	-25%	11µM*	-27	8%
O=C(Nc1cccc2[nH]ncc12)c1ccc(F)cc1	?	4%	62%	8%	-76*	1%
CCC(c1nnnn1C1CCCC1)N(Cc1cccs1)Cc1cc2cc(C)ccc2[nH]c1=O (centres undefined)	?	?	0%	-6%	?	-3%
Cc1onc(-c2c(F)cccc2Cl)c1C(=O)Nc1sc2c(c1C(N)=O)CCC2	?	-28%	?	?	-74*	-8%
O=C(CC(c1cccs1)N1Cc2ccccc2C1=O)Nc1ccc(Cl)cc1 (centres undefined)	nt	2%[46.1 µM]	11%	nt	-15	nt
COC(=O)[C@H](CC(C)C)N(Cc1ccc(Br)cc1)S(=O)(=O)CCl	nt	7%[46.1 µM]	nt	nt	nt	nt
OC(c1ccc(F)cc1)c1nc(-c2ccc(Cl)cc2)cs1 (centres undefined)	nt	nt	8%	nt	-66*	nt
COc1cc(OC)c(C(=O)/C=C/c2ccccc2)c(O)c1O	nt	nt	25µM*	-18%	7	10%
COc1ccc(-c2cccc(C3CC=CC4C3C(=O)N(Cc3ccccc3)C4c3ccc(C(F)(F)F)cc3)c2)cc1 (centres undefined)	nt	nt	-11%	-6%	-67*	-2%
COc1cccc(Cn2c(=O)n(Cc3ccccc3)c(=O)c3c2c2cc(OC)ccc2n3C)c1	nt	2%[46.1 µM]	-2%	nt	16	nt
Cc1ccccc1CSc1cn(CC(=O)N2CCCCC2)c2ccccc12	nt	?	12%	nt	44	nt
CCOc1ccc(S(=O)(=O)N2CCN(C(=O)c3ccc(Cl)c(S(=O)(=O)N4CCOCC4)c3)CC2)cc1	nt	nt	?	7%	-60*	nt
COc1ccc(OCC(=O)NNc2c3ccccc3nc3ccccc23)cc1	?	?	22µM*	6.3µM*	-75*	-1%
Cc1ccc(C)c(CN2C(=O)c3ccccc3Sc3ccc(C(=O)NCc4ccco4)cc32)c1	nt	?	-23%	nt	-69*	nt
Cc1cc(Oc2ccc(C)c(Cl)c2)nc(SCC(=O)c2ccccc2)n1	?	?	?	?	-74*	0%
C=CCSc1nccc(-c2nn(-c3ccc(C)cc3)ccc2=O)n1	?	3.2µM*	-10%	?	-17	4%
CCC1CCc2sc(C(=O)NC3CCN(Cc4ccccc4)CC3)cc2C1 (centres undefined)	?	?	-24%	10µM*	?	nt
SMILES	MARV entry inh	LASV entry inh	FMDV antiviral	HCV inh	HCMV antiviral	FBPA Giardia inh
COc1cc(C2C(=O)N(C3CCC(C)CC3)CC(=O)N2CCc2ccc(Cl)cc2)ccc1OC(C)C (centres undefined)	nt	-7%[46.1 µM]	-14%	nt	-10	nt
CCc1nnc(NC(=O)c2ccc(S(=O)(=O)N3CCCCC3)cc2)s1	18%[46.1 µM]	0%	-6%	1%	-66*	3%
CC(C)(CNC(=O)c1cnn(-c2ncc3c(n2)-c2ccccc2CCC3)c1C1CC1)N1CCOCC1	nt	nt	-4%	nt	nt	nt
COc1cccc(N(C(=O)c2snc(C(N)=O)c2N)C(C(=O)NCc2ccccc2)c2ccc(O)cc2)c1 (centres undefined)	-10%[46.1 µM]	?	15%	?	-33	13%
CSc1cc(-c2ccccc2)n(C)c(=O)c1C#N	4%[46.1 µM]	-9%[46.1 µM]	-28%	10µM*	-66*	2%
CCN(CC)c1cc(C)c2cc(NC(=O)c3cccs3)ccc2n1	?	?	0%	?	?	-7%
COc1cc(NC(=O)CC2C(=O)N(c3cccc(C)c3)C(=O)N2Cc2ccc(F)cc2)cc(OC)c1 (centres undefined)	nt	?	-14%	nt	-39	nt
CCOC(=O)c1c(C)[nH]c(C)c1-c1ccccc1OC	?	-2%	0%	12%	80	0%
N#CCc1ccc(NC(=O)c2ccc(S(=O)(=O)N3CCOCC3)cc2)cc1	3%	-4%	-18%	2%	-5	nt
CCn1ncc2c(=O)c(C(=O)c3ccccc3)c[nH]c21	nt	nt	nt	nt	3	nt
CC[n+]1c(/C=C2/C=C(C)CC(C)(C)C2)sc2ccc(OC)cc21	?	?	20µM*	?	-87*	?
COc1ccccc1NS(=O)(=O)c1cccc(C(=O)N/N=C/c2ccc([N+](=O)[O-])o2)c1	?	14µM*	?	11µM*	-36	nt
CC1CCc2sc(C(=O)NC3CCN(Cc4ccccc4)CC3)cc2C1 (centres undefined)	nt	nt	?	11µM*	?	nt
CCc1ccc(CNC(=O)c2ccc3c(c2)nc2n3CCCCC2)cc1	nt	?	60%	nt	58	nt

From PubChem
